# Test results reported in PubChem BioAssay (Tox21).
# Records with an inconclusive call do not appear. Calls of active or inactive are those of the source. Calls come from the whole dose curve; as a rule, active = well fitted activation curve with a large enough effect in the repeat runs; inconclusive = weak or mixed curves; inactive = flat fitted curve, though single readings scatter.
# Test: A CellTox Green Cytotoxicity Assay to monitor cytotoxicity in HEK293 cells - 40 hour (AID 1224871); note: nearly all actives have a fitted effect of over 45% in size
# Conditions: CellTox Green fluorescence; series mostly up to 76.8 µM; cytotoxicity increase: at the top concentration
# From the text: National Center for Advancing Translational Sciences [NCATS]
# NIH Chemical Genomics Center [NCGC]
# U.S. Environmental Protection Agency [EPA]
# National Institutes of Environmental Health Sciences [NIEHS]
# National Toxicology Program [NTP]
# Cell-based models are critical for drug discovery. Determining the natural cytotoxic effects resulting from test compounds is an essential research activity. A CellTox Green Cytotoxicity Assay to monitor cytotoxicity in real time of continues cell culture during 40 hours of the compound treatment was used to screen Tox21 10K library compounds in Hek293 cells. CellTox Green Cytotoxicity Assay is a nonlytic, homogeneous, biofluorescent method to measure cytotoxicity in cell culture after experimental manipulation. The assay system uses a proprietary asymmetric cyanine dye that is excluded from viable cells but preferentially stains the dead cell's DNA. […] Viable cells produce no appreciable increases in fluorescence. Therefore, the fluorescence signal produced by the binding interaction with dead cell DNA is proportional to cytotoxicity.
# The mixture of Hek293 cell suspension and reagents were dispensed at 600cells/6 ul/well in 1536-well tissue culture treated black solid bottom plates using a Multidrop dispenser. After the assay plates were incubated at a 37 C/5% CO2 incubator for 5 hours, 23 nL of compounds dissolved in DMSO, positive and negative controls was transferred to the assay plate by a pintool work station. The plates were incubated at 37 C for 40 hours. The fluorescence intensity were measured at 0h, 8h, 16h, 24h, 32h and 40h time points using ViewLux plate reader during compound treatment.
# % is set by controls: 0 for no effect and ±100 for the full control effect; potency is the fitted concentration of half-maximal effect.
SMILES,Potency,cytotoxicity increase
OCCN1CCN(CCCN2c3ccccc3Sc3ccc(Cl)cc32)CC1,26.8 µM (active),–
CCOC(=O)c1ccc(I)cc1,35 µM (active),–
CC(CO)CO,–,-8.65% (inactive)
C=CC(=O)[O-].C=CC(=O)[O-].[Zn+2],–,-6.2% (inactive)
CC(=O)[C@H]1[C@H](C#N)C[C@H]2[C@@H]3CC=C4C[C@@H](O)CC[C@]4(C)[C@H]3CC[C@@]21C,–,1.13% [at 35.3 µM] (inactive)
C1C[C@@H]2[C@H]3CC[C@H](C3)[C@@H]2C1,–,13.1% (inactive)
COC(=O)C1=C(C)NC(C)=C(C(=O)O[C@@H]2CCCN(Cc3ccccc3)C2)[C@@H]1c1cccc([N+](=O)[O-])c1,–,-0.0287% [at 35.3 µM] (inactive)
C=C(C)C(=O)OCCCCCCCCCCCCC,–,-2.74% (inactive)
COC(=O)c1nc(Cl)c(Cl)nc1N,13.4 µM (active),–
CCC1CO1 (stereo not given),–,-1.27% (inactive)
CC(O)c1ccccc1 (stereo not given),–,-6.27% (inactive)
CC(=O)Nc1cc(S(=O)(=O)O)cc2cc(S(=O)(=O)O)c(N=Nc3ccccc3)c(O)c12,–,-31.5% (inactive)
CC(=O)OCCN(CCOC(C)=O)c1ccc(N=Nc2ccc([N+](=O)[O-])cc2C#N)cc1,–,-21.2% (inactive)
CC1(C)S[C@@H]2[C@H](NC(=O)C(c3ccccc3)S(=O)(=O)O)C(=O)N2[C@H]1C(=O)O (stereo not given in full),–,0.31% [at 35.3 µM] (inactive)
O=C(O)c1cccc(-c2noc(-c3ccccc3F)n2)c1,–,-7.88% [at 35.3 µM] (inactive)
Brc1cc(Br)c(Oc2cc(Br)c(Br)cc2Br)cc1Br,–,5.93% [at 35.3 µM] (inactive)
COc1cc(C(=O)NC2CCN(C)CC2)ccc1Nc1ncc2c(n1)N(C1CCCC1)CC(F)(F)C(=O)N2C,35.7 µM (active),–
C=CCc1ccccc1OCC(O)CNC(C)C (stereo not given),–,6.62% [at 35.3 µM] (inactive)
CO[C@]1(NC(=O)CSC(F)F)C(=O)N2C(C(=O)O)=C(CSc3nnnn3CCO)CO[C@H]21,–,-2.39% [at 35.3 µM] (inactive)
CN(C)CCN1C(=O)c2ccccc2N(C)c2ccccc21,–,0.0661% [at 35.3 µM] (inactive)

SMILES,Potency,cytotoxicity increase
CCn1cc(C(=O)O)c(=O)c2cc(F)c(N3CCNCC3)cc21,–,-8.02% [at 35.3 µM] (inactive)
CC(CCC(=O)O)C(=O)O (stereo not given),–,0.139% (inactive)
C[C@H]1C[C@H](O)c2ccsc2S1(=O)=O,–,-30.5% [at 35.3 µM] (inactive)
CC(CN(C)C)C(C)(O)Cc1ccc(Cl)cc1 (stereo not given),–,-2.19% [at 35.3 µM] (inactive)
Cc1ccccc1N=C(N)Nc1ccccc1C,–,-0.0652% (inactive)
O=C1NCCN1CCO,–,-5.05% (inactive)
CC(C)=CC(=O)C=C(C)C,–,6.84% (inactive)
CCCCCCCCCCC(=O)O,–,-2.74% (inactive)
C[C@@]12CCC[C@H]1[C@@H]1CC[C@H]3C[C@@H](O)CC[C@]3(C)[C@H]1CC2,–,-2.82% [at 35.3 µM] (inactive)
Cc1cccc(N(C)C(=S)Oc2ccc3c(c2)CCC3)c1,–,-6.75% [at 35.3 µM] (inactive)
CCCCN1CCCC1C(=O)Nc1c(C)cc(C)cc1C (stereo not given),16.9 µM (active),–
O=C=Nc1ccc(Cl)c(Cl)c1,–,1.9% (inactive)
CC1(C)[C@@H](OC(=O)CCC(=O)O)CC[C@]2(C)[C@H]3C(=O)C=C4[C@@H]5C[C@@](C)(C(=O)O)CC[C@]5(C)CC[C@@]4(C)[C@]3(C)CC[C@@H]12,–,-12.9% [at 35.3 µM] (inactive)
Cc1ccc(OC(=O)c2ccccc2O)cc1,49 µM (active),–
Cc1cc(=O)c2c(O)c3c(O)cc(=O)c4c3c3c(cc(O)c1c23)C(C)(C)C=4O,4.65 µM (active),–
OC[C@H]1O[C@@H](n2cnc3c(=S)nc[nH]c32)[C@H](O)[C@@H]1O,–,4.55% [at 35.3 µM] (inactive)
CN(C(=O)CN(CCO)CC(=O)N(C)C(C)(C)Cc1ccccc1)C(C)(C)Cc1ccccc1,23.9 µM (active),–
COc1cc(N)c(Cl)cc1C(=O)NC1CCN(CCCOc2ccc(F)cc2)CC1OC (stereo not given),–,4.65% [at 35.3 µM] (inactive)
CC(=O)c1ccc([N+](=O)[O-])cc1,–,-18.5% (inactive)
CC(C)=CCC1C(=O)N(c2ccccc2)N(c2ccccc2)C1=O,–,-5.29% [at 35.3 µM] (inactive)
